Results filed as inconclusive are left out. The source made the active and inactive calls. Unless noted, the call rests on the fitted dose curve; in most records, active means well fitted cell-killing curve with a large enough effect; inconclusive means small, poorly fitted or top-dose-only effect; inactive means flat fitted curve, though single readings scatter.
What was measured:
[1] = Cell Viability - LYMP2-025 (AID 976); details: LYMP2-025 lymphoblastoid cell viability; series mostly up to 92.2 µM;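 further: plate controls were DMSO only for no effect and tetraoctylammonium bromide control for full effect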
Procedure, shortened: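 Luminescent ATP readout after 24 hr treatment of a human lymphoblastoid line (LYMP2-025, 2500 cells/well, 37 C). Reagent developed 30 min at room temperature; AC50 fitted with the Hill equation.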

[2] = Cell Viability - LYMP2-002 (AID 977); details: LYMP2-002 lymphoblastoid cell viability, qHTS; series mostly up to 92.2 µM;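 further: compound exposure lasted 24 h at 37 °C; plate controls were DMSO only for no effect and 92 µM tetraoctylammonium bromide for full effect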
Procedure, shortened: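 Human lymphoblastoid cells, 2500/well, complete medium; 5 h 37 C settle; compound 24 h 37 C; CellTiter-Glo, 30 min RT; luminescence. Decrease in ATP = cytotoxicity; AC50 via Hill equation.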

[3] = Cell Viability - LYMP2-006 (AID 978); details: LYMP2-006 lymphoblastoid cell viability, qHTS; series mostly up to 92.2 µM; further: on the % scale 0 is the no-effect control and ±100 the full control effect; nearly all actives have a fitted effect of over 60% in size
Procedure, shortened: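 Cells are seeded at 2500 per well and rested 5 hr at 37 C. Compounds are added across a concentration series for 24 hr at 37 C, after which ATP is quantified by luciferase luminescence.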

[4] = Cell Viability - LYMP2-007 (AID 979); details: LYMP2-007 lymphoblastoid cell viability; series mostly up to 92.2 µM;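 further: cells exposed to compound for 24 h before reading; 0% = DMSO only and the negative end = 92 µM tetraoctylammonium bromide; nearly all actives have a fitted effect of over 60% in size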
Procedure, shortened: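 Measured via luciferase-based ATP quantitation: lymphoblastoid cells, 24 hr compound exposure at 37 C, AC50 from Hill fits.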

[5] = Cell Viability - LYMP2-008 (AID 980); details: LYMP2-008 lymphoblastoid cell viability, qHTS; series mostly up to 92.2 µM; further: on the % scale 0 is the no-effect control and ±100 the full control effect; nearly all actives have a fitted effect of over 60% in size
Procedure, shortened: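 Measured: ATP-dependent luminescence, proportional to viable cell number, in human lymphoblastoid cells treated 24 hr with compound in complete culture medium. Values are AC50s from Hill-equation modelling of qHTS titrations.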

[6] = Cell Viability - LYMP2-010 (AID 981); details: LYMP2-010 lymphoblastoid cell viability, qHTS; series mostly up to 92.2 µM; further: on the % scale 0 is the no-effect control and ±100 the full control effect; nearly all actives have a fitted effect of over 55% in size
Procedure, shortened: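 This 24 hr viability screen uses LYMP2-010 lymphoblastoid cells, quantifies ATP via luciferase luminescence, and derives AC50 from Hill fits of qHTS concentration-response data.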

[7] = Cell Viability - LYMP2-012 (AID 982); details: LYMP2-012 lymphoblastoid cell viability qHTS; series mostly up to 92.2 µM;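 further: cellular ATP by luciferase luminescence where a drop means cytotoxicity; cells exposed to compound for one day before reading; 0% = DMSO only and full loss = 92 µM tetraoctylammonium bromide; nearly all actives have a fitted effect of over 55% in size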
[8] = Cell Viability - LYMP2-014 (AID 983); details: LYMP2-014 lymphoblastoid cells, viability qHTS; series mostly up to 92.2 µM;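 further: plate controls were DMSO only for no effect and 92 µM tetraoctylammonium bromide for full effect; nearly all actives have a fitted effect of over 50% in size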
Procedure, shortened: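 Quantitative HTS in lymphoblastoid cells: 24 hr compound exposure, then CellTiter-Glo ATP luminescence. Positive control was tetraoctylammonium bromide, 6.4pM to 92 uM.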

[9] = Cell Viability - LYMP2-016 (AID 984); details: LYMP2-016 lymphoblastoid cell viability, qHTS; series mostly up to 92.2 µM; further: on the % scale 0 is the no-effect control and ±100 the full control effect; nearly all actives have a fitted effect of over 55% in size
Procedure, shortened: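 Cells were seeded at 2500 per well and rested 5 hr before a 24 hr compound exposure at 37 C. Viability was then gauged as cellular ATP by luciferase luminescence, with AC50 values fitted to the Hill equation.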

[10] = Cell Viability - LYMP2-018 (AID 985); details: LYMP2-018 lymphoblastoid cells, viability (qHTS); series mostly up to 92.2 µM;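 further: plate controls were DMSO only for no effect and tetraoctylammonium bromide at 92 µM for full effect; nearly all actives have a fitted effect of over 50% in size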
Procedure, shortened: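 In this qHTS viability assay, cells are treated for 24 hr and cellular ATP is quantified by luciferase-based luminescence, with tetraoctylammonium bromide as positive control.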

[11] = Cell Viability - LYMP2-020 (AID 986); details: series mostly up to 92.2 µM;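 further: plate controls were DMSO only for no effect and tetraoctylammonium bromide at 92 µM for full effect; nearly all actives have a fitted effect of over 55% in size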
Procedure, shortened: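 Cells at 2500 per well receive a 24 hr compound exposure at 37 C. Viability is measured as ATP-dependent luciferase luminescence, with AC50 modeled from qHTS concentration-response curves.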

[12] = Cell Viability - LYMP2-022 (AID 987); details: LYMP2-022 lymphoblastoid cell viability; series mostly up to 92.2 µM
Procedure, shortened: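 In this qHTS cytotoxicity screen, compound titrations were incubated 24 hr at 37 C with human lymphoblastoid cells in complete medium. Luciferase-based ATP luminescence provided the viability signal.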

[13] = Cell Viability - LYMP2-024 (AID 988); details: LYMP2-024 lymphoblastoid cell viability; series mostly up to 92.2 µM;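 further: plate controls were DMSO only for no effect and 92 µM tetraoctylammonium bromide for full effect; nearly all actives have a fitted effect of over 60% in size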
Procedure, shortened: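 Cells at 2500 per well received compound for 24 hr after a 5 hr settling period. Viability was scored by CellTiter-Glo luminescence, with AC50 from Hill fits.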

[14] = Cell Viability - LYMP2-026 (AID 989); details: LYMP2-026 lymphoblastoid cell viability, qHTS; series mostly up to 92.2 µM; further: on the % scale 0 is the no-effect control and ±100 the full control effect; nearly all actives have a fitted effect of over 50% in size
Procedure, shortened: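 Acute toxicity screen in complete culture medium, with 24 hr compound exposure at 37 C. Viability read as cellular ATP via luciferase reaction, with tetraoctylammonium bromide (6.4pM to 92 uM) as positive control.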

[15] = Cell Viability - LYMP1-002 - Assay at 24 hr (AID 993); details: LYMP1-002 lymphoblastoid cells viability; series mostly up to 92.2 µM; further: on the % scale 0 is the no-effect control and ±100 the full control effect
Procedure, shortened: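 Viability was judged from intracellular ATP using a luciferase read-out, following a 24-hour compound incubation at 37 C of lymphoblastoid cells seeded at 2500 per well. Concentration-response data were fitted to the Hill equation for AC50.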

[16] = Cell Viability - LYMP1-002 - Assay at 40 hr (AID 994); details: LYMP1-002 lymphoblastoid cell viability; series mostly up to 92.2 µM
Procedure, shortened: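 Concentration-dependent ATP loss after 40 hr treatment at 37 C defined toxicity; AC50 values were obtained by fitting the standard Hill equation.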

[17] = qHTS Assay for Identification of Small Molecule Inducers of Hypoxia Response (AID 2120; active means well fitted curve in the direction sought with a large enough effect in the signal ratio, with a control signal flat, not every such curve was filed as active; the % refers to the signal ratio; further: 0% is about no effect); details: hypoxia response reporter cells, beta-lactamase ratio readout; series mostly up to 104 µM
Procedure, shortened: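 HRE-bla ME-180, 2500 cells/well, 0.5% dialyzed FBS medium; cpd titration, 17 h 37 degrees C; CCF4 2.5 h RT; Ex 405, Em 460/530 ratio -> %Activity, AC50.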

[18] = molecular target: Androgen receptor (Homo sapiens) (UniProt P10275); experiment: qHTS assay for small molecule agonists of androgen receptor signaling (AID 588515; active means well fitted curve in the direction sought with a large enough effect in the signal ratio, with a control signal flat; the % refers to the signal ratio; further: on the % scale 0 is the no-effect control and ±100 the full control effect); details: AR-UAS-bla HEK293, beta-lactamase ratio, agonist 16 h; hits give high values
Sequence of Androgen receptor (Homo sapiens) (P10275 whole entry, looked up): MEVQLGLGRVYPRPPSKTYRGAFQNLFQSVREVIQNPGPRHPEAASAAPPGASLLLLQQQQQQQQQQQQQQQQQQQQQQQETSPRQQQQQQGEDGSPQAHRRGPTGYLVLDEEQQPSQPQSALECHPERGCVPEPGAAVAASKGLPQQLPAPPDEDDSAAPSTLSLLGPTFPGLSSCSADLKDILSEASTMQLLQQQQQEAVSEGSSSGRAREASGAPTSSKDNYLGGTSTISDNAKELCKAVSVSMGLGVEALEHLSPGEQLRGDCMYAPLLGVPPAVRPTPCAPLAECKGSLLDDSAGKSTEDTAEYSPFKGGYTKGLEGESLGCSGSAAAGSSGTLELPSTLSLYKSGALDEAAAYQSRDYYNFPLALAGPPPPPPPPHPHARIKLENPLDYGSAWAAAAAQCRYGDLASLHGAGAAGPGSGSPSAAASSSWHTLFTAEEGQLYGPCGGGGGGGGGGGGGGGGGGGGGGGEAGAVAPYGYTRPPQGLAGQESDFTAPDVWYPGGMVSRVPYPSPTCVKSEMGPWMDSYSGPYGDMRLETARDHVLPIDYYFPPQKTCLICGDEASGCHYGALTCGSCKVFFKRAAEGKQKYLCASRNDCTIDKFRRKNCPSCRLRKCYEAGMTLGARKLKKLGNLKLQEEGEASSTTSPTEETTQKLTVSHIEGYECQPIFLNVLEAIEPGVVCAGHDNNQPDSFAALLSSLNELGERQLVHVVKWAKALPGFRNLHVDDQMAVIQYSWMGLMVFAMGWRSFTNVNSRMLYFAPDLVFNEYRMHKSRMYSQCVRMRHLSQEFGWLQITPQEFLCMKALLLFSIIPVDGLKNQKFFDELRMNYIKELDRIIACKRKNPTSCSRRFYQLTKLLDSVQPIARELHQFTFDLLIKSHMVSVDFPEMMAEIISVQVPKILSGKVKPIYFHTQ
Procedure, shortened: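 Stimulation of an AR-responsive β-lactamase reporter in GripTite HEK293 cells was measured after 16 h compound exposure at 37 °C, via CCF4 fluorescence after 2 h RT. EC50 from Hill fits, normalized to R1881 at 30 nM.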

[19] = molecular target: Estrogen receptor (Homo sapiens) (UniProt P03372); experiment: qHTS assay for small molecule agonists of estrogen receptor alpha signaling (AID 588514; calls by dose curve;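 further: 0% = vehicle only and 100% = reference agonist; nearly all actives have a fitted effect of over 70% in size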); details: ER-alpha-UAS-bla HEK293, beta-lactamase ratio, 18 h; series mostly up to 76.8 µM
Sequence of Estrogen receptor (Homo sapiens) (P03372 whole entry, looked up): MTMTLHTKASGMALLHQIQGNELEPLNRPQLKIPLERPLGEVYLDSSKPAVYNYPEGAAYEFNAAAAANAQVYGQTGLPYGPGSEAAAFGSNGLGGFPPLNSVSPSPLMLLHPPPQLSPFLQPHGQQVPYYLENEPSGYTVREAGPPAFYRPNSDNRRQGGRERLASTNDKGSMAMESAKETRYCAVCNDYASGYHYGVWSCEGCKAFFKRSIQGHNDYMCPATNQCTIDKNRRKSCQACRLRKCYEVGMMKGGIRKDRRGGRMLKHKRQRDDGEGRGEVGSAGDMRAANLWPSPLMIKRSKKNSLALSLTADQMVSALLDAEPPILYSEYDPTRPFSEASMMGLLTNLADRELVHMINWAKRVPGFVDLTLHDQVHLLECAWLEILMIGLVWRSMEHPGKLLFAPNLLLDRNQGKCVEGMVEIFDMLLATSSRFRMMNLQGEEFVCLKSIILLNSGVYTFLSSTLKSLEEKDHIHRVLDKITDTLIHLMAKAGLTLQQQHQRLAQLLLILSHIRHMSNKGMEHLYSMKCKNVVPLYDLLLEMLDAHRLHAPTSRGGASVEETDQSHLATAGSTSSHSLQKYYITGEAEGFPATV
Procedure, shortened: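 Fluorescence from CCF4 cleavage reports ER-alpha-driven beta-lactamase expression in HEK 293 cells treated 18 hrs at 37 C. Data normalized to 17-beta-estradiol (20 nM) and DMSO, fitted to Hill equation.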

CCCOCC(C)OCC(C)O (stereo unspecified)
inactive: Potency [1] | Potency [2] | Potency [3] | Potency [4] | Potency [5] | Potency [6] | Potency [7] | Potency [8] | Potency [9] | Potency [10] | Potency [11] | Potency [12] | Potency [13] | outcome [14] | Potency [15] | Potency [16] | outcome [17] | activation [18] 12.1%

CC(=O)C1(C)CC2=C(CCCC2(C)C)CC1C (stereo unspecified)
inactive: Potency [2] | Potency [3] | Potency [4] | Potency [5] | Potency [6] | Potency [8] | Potency [9] | Potency [10] | Potency [11] | Potency [12] | Potency [13] | outcome [14] | Potency [15] | Potency [16] | outcome [17] | activation [18] -4.48%

CC(=O)c1ccccn1
inactive: Potency [1] | Potency [2] | Potency [3] | Potency [4] | Potency [5] | Potency [6] | Potency [7] | Potency [8] | Potency [9] | Potency [10] | Potency [11] | Potency [12] | Potency [13] | outcome [14] | Potency [15] | Potency [16] | outcome [17]

CC1CCC2CC1C2(C)C (stereo unspecified)
inactive: Potency [1] | Potency [2] | Potency [3] | Potency [4] | Potency [5] | Potency [6] | Potency [7] | Potency [8] | Potency [9] | Potency [10] | Potency [11] | Potency [12] | Potency [13] | outcome [14] | Potency [15] | Potency [16] | outcome [17]

CCCC(C)CO (stereo unspecified)
inactive: Potency [1] | Potency [2] | Potency [3] | Potency [4] | Potency [5] | Potency [6] | Potency [7] | Potency [8] | Potency [9] | Potency [10] | Potency [11] | Potency [12] | Potency [13] | outcome [14] | Potency [15] | Potency [16] | outcome [17] | activation [18] -5.4%

[O-]/[N+](=N\O)c1ccccc1
inactive: Potency [3] | Potency [4] | Potency [5] | Potency [6] | Potency [8] | Potency [9] | Potency [10] | Potency [11] | Potency [12] | Potency [13] | outcome [14] | Potency [15] | Potency [16] | outcome [17] | Potency [19]

CC/C=C1/OC(=O)c2ccccc21
inactive: Potency [1] | Potency [3] | Potency [4] | Potency [5] | Potency [6] | Potency [7] | Potency [8] | Potency [9] | Potency [10] | Potency [11] | Potency [12] | Potency [13] | outcome [14] | Potency [15] | Potency [16] | outcome [17] | activation [18] 15.6%

CC(=O)c1ccc([N+](=O)[O-])cc1
inactive: Potency [1] | Potency [2] | Potency [3] | Potency [4] | Potency [5] | Potency [6] | Potency [7] | Potency [8] | Potency [9] | Potency [10] | Potency [11] | Potency [12] | Potency [13] | outcome [14] | Potency [15] | Potency [16] | outcome [17]

N#CCc1ccccc1[N+](=O)[O-]
inactive: Potency [1] | Potency [2] | Potency [3] | Potency [4] | Potency [5] | Potency [6] | Potency [7] | Potency [8] | Potency [9] | Potency [10] | Potency [11] | Potency [12] | Potency [13] | outcome [14] | Potency [15] | Potency [16] | outcome [17]

O=C(Cl)c1ccccc1[N+](=O)[O-]
inactive: Potency [1] | Potency [2] | Potency [3] | Potency [4] | Potency [5] | Potency [6] | Potency [7] | Potency [8] | Potency [9] | Potency [10] | Potency [11] | Potency [12] | Potency [13] | Potency [15] | Potency [16] | outcome [17] | activation [18] 6.98%

CC(C)Cc1nccs1
inactive: Potency [1] | Potency [2] | Potency [3] | Potency [4] | Potency [5] | Potency [6] | Potency [7] | Potency [8] | Potency [9] | Potency [10] | Potency [11] | Potency [12] | Potency [13] | outcome [14] | Potency [15] | Potency [16] | outcome [17]

CCCCC(CC)C(=O)O (stereo unspecified)
inactive: Potency [1] | Potency [2] | Potency [3] | Potency [4] | Potency [5] | Potency [6] | Potency [7] | Potency [8] | Potency [9] | Potency [10] | Potency [11] | Potency [12] | Potency [13] | outcome [14] | Potency [15] | Potency [16] | outcome [17]

CCOC(=O)C(C)C(C)=O (stereo unspecified)
inactive: Potency [1] | Potency [2] | Potency [3] | Potency [4] | Potency [5] | Potency [6] | Potency [7] | Potency [8] | Potency [9] | Potency [10] | Potency [11] | Potency [12] | Potency [13] | outcome [14] | Potency [15] | Potency [16] | outcome [17]

CC(=O)c1cc(C)oc1C
inactive: Potency [1] | Potency [2] | Potency [3] | Potency [4] | Potency [5] | Potency [6] | Potency [7] | Potency [8] | Potency [9] | Potency [10] | Potency [11] | Potency [12] | Potency [13] | outcome [14] | Potency [16] | outcome [17] | activation [18] -1.32%

CN(C)c1cccc(O)c1
inactive: Potency [1] | Potency [2] | Potency [3] | Potency [4] | Potency [5] | Potency [6] | Potency [7] | Potency [8] | Potency [9] | Potency [10] | Potency [11] | Potency [12] | Potency [13] | outcome [14] | Potency [15] | Potency [16] | outcome [17]

O=[N+]([O-])c1cc(C(F)(F)F)ccc1Cl
inactive: Potency [1] | Potency [3] | Potency [4] | Potency [5] | Potency [6] | Potency [7] | Potency [8] | Potency [9] | Potency [10] | Potency [11] | Potency [12] | Potency [13] | outcome [14] | Potency [15] | Potency [16] | outcome [17] | activation [18] 13.2%
